Assay outcomes from PubChem BioAssay.
GPR151 activ = activators of human GPR151, primary screen, cell-based, PathHunter beta-arrestin, luminescence; PathHunter beta-arrestin GPR151 cells; activation, % at 11.2 µM; actives 1% (n = 650,000); AID 1508602, 2020; in the data active = activation above about 4.9%
FBW7 activator = FBW7 E3 ligase activators, primary screen, biochemical, AlphaScreen, human; actives 0.13% (n = 650,000); normalized activity (activation), % at 26.1 µM; AlphaScreen FBW7–phospho-cyclin E peptide binding, activator screen; AID 1259310, 2017; in the data active = normalized activity above about 1.9%;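 also: purified mutant Fbw7 with reduced substrate affinity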
Target sequence (Q969H0 whole entry, looked up): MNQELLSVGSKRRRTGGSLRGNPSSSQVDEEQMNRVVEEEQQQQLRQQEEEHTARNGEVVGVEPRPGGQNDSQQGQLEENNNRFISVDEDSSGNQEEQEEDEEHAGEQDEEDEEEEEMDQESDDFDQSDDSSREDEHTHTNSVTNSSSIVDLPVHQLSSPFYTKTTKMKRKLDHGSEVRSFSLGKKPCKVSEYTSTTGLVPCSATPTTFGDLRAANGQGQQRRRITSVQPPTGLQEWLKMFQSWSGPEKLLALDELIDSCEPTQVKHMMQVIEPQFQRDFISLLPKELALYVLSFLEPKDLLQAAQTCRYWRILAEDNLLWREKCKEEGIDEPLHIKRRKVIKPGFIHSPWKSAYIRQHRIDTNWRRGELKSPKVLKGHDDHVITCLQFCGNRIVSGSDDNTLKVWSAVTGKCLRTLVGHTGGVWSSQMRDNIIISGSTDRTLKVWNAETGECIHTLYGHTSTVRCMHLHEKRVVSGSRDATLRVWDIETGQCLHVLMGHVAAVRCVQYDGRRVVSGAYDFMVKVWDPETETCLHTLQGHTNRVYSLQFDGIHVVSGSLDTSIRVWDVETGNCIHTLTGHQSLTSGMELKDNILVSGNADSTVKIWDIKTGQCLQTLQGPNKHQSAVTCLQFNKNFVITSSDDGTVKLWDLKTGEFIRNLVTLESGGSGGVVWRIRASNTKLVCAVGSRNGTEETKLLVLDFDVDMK
TEAD-YAP block = TEAD-YAP interaction inhibition, primary screen, TEAD-YAP interaction inhibitor project, luminescence, HEK-TIYL cells | TEAD-Gal4/YAP UAS-luciferase luminescence | inhibition, % at 9.12 µM | actives 1.4% (n = 640,000); in the data active = inhibition above about 32%
MITF primary = MITF inhibitors, primary screen, biochemical, AlphaScreen, human; AlphaScreen MITF homodimerization, bead proximity signal; inhibition, % at 2.6 µM; AID 1259374, 2018; Microphthalmia-associated transcription factor (Homo sapiens), O75030; actives 0.91% (n = 650,000); in the data active = inhibition above about 50%
GPR151 conf act = GPR151 activators, triplicate retest, confirmation, cell-based, PathHunter beta-arrestin, luminescence | shares compounds with GPR151 activ | GPR151 PathHunter beta-arrestin cells, 90 min; % of EA-reagent control over plate median | activation, % at 11.2 µM | 6,700 tested, under 10 active;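 active = mean percent activation across replicates above the confirmation screen cutoff of 4.91%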
GPR119 counter = GPR119 activators in beta-arrestin cells, counter-screen for GPR151 activator project, cell-based, PathHunter beta-arrestin, luminescence, triplicate. shares compounds with GPR151 activ. 90 min; 0 = compound-well median, 100 = enzyme-acceptor control. activation, % at 11.2 µM. actives 0.3% (n = 6,700). AID 1508611, 2020;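 active = mean percent activation in the counterscreen above 29.09%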;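 also: counterscreen on off-target GPR119 to flag nonselective hits from the GPR151 activator screen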
Large screens that a line does not name were inactive (follow-up assays come after a bar, where shown). Hits are enriched below; roughly 3.5% of the tested compounds scored in any of these assays.

CC[C@@H]1NC(=O)[C@@H]2C[C@H](NC(=O)c3cccc(F)c3F)CN2C1=O	GPR151 activ 9.7 | GPR151 conf act inactive | GPR119 counter inactive
S=C1NC2(CCCCC2)N=C1c1ccccc1	GPR151 activ 8.1 | GPR151 conf act inactive | GPR119 counter inactive
C=C(C)CN(CC)C(=O)c1cc(Cc2ccc(OC)cc2)no1	none
Oc1cccc(C=Nc2ccccc2O)c1	none
CC(C)(O)C#Cc1ccc(C(=O)NC(Cc2c[nH]c3ccccc23)C(=O)O)cc1 (configuration not stated)	GPR151 activ 12 | GPR151 conf act inactive | GPR119 counter inactive
O=[N+]([O-])c1cccc(C2CC(c3ccc(Br)cc3)=NN2S(=O)(=O)c2ccccc2)c1 (configuration not stated)	GPR151 activ 5.4 | GPR151 conf act inactive | GPR119 counter inactive
COc1ccc2c(CN3C(=O)C(=O)N(C4CCCC4)C3=O)cc(=O)oc2c1	GPR151 activ 10 | GPR151 conf act inactive | GPR119 counter inactive
Cc1ccc(NC(=O)CSC2=NC(=O)C(Cc3ccccc3)C(=O)N2)cc1 (configuration not stated)	GPR151 activ 11 | GPR151 conf act inactive | GPR119 counter inactive
Cc1ccc(NC(=O)CNC(=O)c2ccccc2)cc1	none
COc1ccc(NC(=O)c2cc(-c3ccccc3O)no2)cc1OC	GPR151 activ 5.5 | GPR151 conf act inactive | GPR119 counter inactive
C=C(C)CN(CC)Cc1cc(Cl)ccc1O	none
O=C(Nc1ccc(Cl)c(Cl)c1)c1ccc(F)c(S(=O)(=O)N2CCN(C3CCCCC3)CC2)c1	none
CCc1nc(SCC(=O)Nc2ccc(N(C)C)cc2)c2oc3ccccc3c2n1	none
CCN(CC)c1ccc(/C=N/N2C(=O)c3ccccc3C2=O)cc1	none
O=C(CN1CCN(S(=O)(=O)c2ccc(Br)cc2)CC1)Nc1ccc(Cl)c(C(F)(F)F)c1	GPR151 activ 5.8 | GPR151 conf act inactive | GPR119 counter inactive
CC(=O)c1ccc(-n2nnnc2SCC(=O)Nc2sc3c(c2C#N)CCCC3)cc1	none
O=c1nc2s/c(=C/c3cccs3)c(=O)n2nc1Cc1ccc(F)cc1	GPR151 activ 5.0 | GPR151 conf act inactive | GPR119 counter inactive
COC(=O)c1ccc(OCC(O)CN2CCN(c3ccccc3OC)CC2)cc1 (configuration not stated)	GPR151 activ 10.7 | GPR151 conf act inactive | GPR119 counter inactive
CCCCCOc1ccc(NC(=O)c2cccc(C(=O)OCC)n2)cc1	none
CC1CN(CCOCCOc2c(Cl)cccc2Cl)CC(C)O1 (configuration not stated)	GPR151 activ 8.4 | GPR151 conf act inactive | GPR119 counter inactive
CCCCCOC(=O)c1ccc(N2C(=O)c3ccccc3C2=O)cc1	none
COc1ccc(NC(=O)c2ccoc2C)c(OC)c1	GPR151 activ 6.1 | GPR151 conf act inactive | GPR119 counter inactive
COc1ccc(Cn2c(=S)[nH]c3cc(C(=O)Nc4ccc(C)c(Cl)c4)ccc3c2=O)cc1	none
Clc1ccc2nc(CSc3nncn3-c3ccccc3)cn2c1	GPR151 activ 5.1 | GPR151 conf act inactive | GPR119 counter inactive
CCNC(=O)CN(c1cc(C(F)(F)F)ccc1Cl)S(C)(=O)=O	none
CCOc1c(S(=O)(=O)NCc2ccco2)ccc(Cl)c1Cl	GPR151 activ 6.3 | GPR151 conf act inactive | GPR119 counter inactive
COC(=O)C(Cc1ccccc1)NC(=O)C(Cc1ccccc1)NC(=O)OCc1ccccc1 (configuration not stated)	none
O=C(O)CCN1C(=O)C(=O)/C(=C(\O)c2ccc(Cl)cc2)C1c1ccccc1F (configuration not stated)	none
C=CCNC(=O)c1ccccc1NC(=O)CN(c1cccc(Cl)c1C)S(C)(=O)=O	GPR151 activ 5.2 | GPR151 conf act inactive | GPR119 counter inactive
O=C(Cn1ncc2ccccc2c1=O)NNC(=S)NC1CC2CCC1C2 (configuration not stated)	GPR151 activ 10 | GPR151 conf act inactive | GPR119 counter inactive
O=C(Cc1ccccc1)NCCS(=O)(=O)N1CCc2ccccc2C1	none
CCCS(=O)(=O)N1CCN(Cc2ccc(OC)cc2)CC1	none
COc1ccccc1-c1nnc(C2CCN(S(=O)(=O)c3ccccc3)CC2)o1	GPR151 activ 5.8 | GPR151 conf act inactive | GPR119 counter inactive
Cc1ccc(C2=NN(S(=O)(=O)c3ccccc3)C(c3cc4ccc(C)cc4nc3Cl)C2)cc1 (configuration not stated)	none
CCn1c(SCC(=O)N(C)C)nnc1-c1ccccc1	none
CCOc1cc(C#N)ccc1OCC(=O)NC(C)c1ccccc1 (configuration not stated)	GPR151 activ 13 | GPR151 conf act inactive | GPR119 counter inactive
COc1ccc(C(=O)OCCCOC(=O)c2ccc(OC)cc2OC)c(OC)c1	GPR151 activ 5.9 | GPR151 conf act inactive | GPR119 counter inactive
CC(=O)N1CC(C)Sc2cc(S(=O)(=O)NCc3ccc4c(c3)OCO4)ccc21 (configuration not stated)	GPR151 activ 5.1 | GPR151 conf act inactive | GPR119 counter inactive
CN(Cc1ccccc1)S(=O)(=O)c1ccc(NC(=O)/C=C/c2ccc(F)cc2)cc1	none
COc1ccccc1-c1cc(C(=O)Nc2cccnc2)c2ccccc2n1	none
O=C(CSc1nc(Nc2ccc(F)c(F)c2)c2ccccc2n1)c1ccc(F)cc1	GPR151 activ 5.1 | GPR151 conf act inactive | GPR119 counter inactive
Cc1nnsc1C(=O)N1C2CCC1CC(c1ccc(F)cc1)C2 (configuration not stated)	GPR151 activ 12 | GPR151 conf act inactive | GPR119 counter inactive
O=C(Cc1ccc(F)cc1)NCCc1nnc2n1CCN(Cc1ccc3c(c1)CCO3)CC2	none
CCOC(=O)c1cc2c(=O)n3ccccc3nc2n(CCOC)c1=NC(=O)c1c(F)cccc1Cl	none
NC(=O)c1ccccc1NC(=O)/C=C/c1ccc(Cl)cc1	none
COc1cc(SC)ccc1C(=O)Nc1ccc2c(c1)OC(C)(C)O2	GPR151 activ 5.2 | GPR151 conf act inactive | GPR119 counter inactive
O=C(COC(=O)c1cccc([N+](=O)[O-])c1)NC1CCCCCCC1	none
C=CCSc1ncnc2sc(C)c(C)c12	GPR151 activ 5.3 | GPR151 conf act inactive | GPR119 counter inactive
CC1(C)Cc2ccccc2C2=C(C(=O)N3CCCCCC3)C(=O)C(=O)N21	none
CCOC(=O)CCC(=O)Nc1cccc(Cl)c1C	none
CCOC(=O)c1[nH]c(C)c(CNC2CCCCC2)c1C	none
CCN(CC)C(=O)CSc1nc2n[nH]c(C)c2c(=N)n1-c1cc(C)ccc1C	none
CCOc1ccc(Nc2nc(C3(C)CC(CC(C)C)C(=O)O3)cs2)cc1 (configuration not stated)	none
